The list is not random: actives were taken first. Their share in the collection is about 0.74%.
PLK1 inh: inhibitors of human PLK1 kinase. recombinant PLK1 kinase, TR-FRET peptide phosphorylation. inhibition, % at 10 µM. P53350. 0.53% of 97,000 active;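 active means inhibition of 50% or more in the single-concentration screen; inactive means inhibition below 50%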
Plk1 PBD FP: Plk1 (human) PBD binding inhibition; Plk1 PBD phosphopeptide binding, fluorescence polarization; inhibition, %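 (tested at about 20 µM)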; 0.13% of 97,000 active; in the data active means inhibition above about 34%, passing the limit was not always enough
PKA inh: inhibitors of human protein kinase A | P17612 | PKA Kemptide phosphorylation, Kinase-Glo ATP luminescence | inhibition, % at 6 µM | 0.1% of 65,000 active;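 active means inhibition above the screen-wide mean inhibition plus 3 SD, cut at about 21% in these data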
ROCK2 inh: inhibitors of human Rho kinase 2. O75116. purified ROCK2, Kinase-Glo ATP depletion luminescence. inhibition, % at 6 µM. 0.35% of 60,000 active. AID 604;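 active means inhibition above the screen-wide mean inhibition plus 3 SD, cut at about 18% in these data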
PBD redox DR: redox cycling H2O2 generation counter-screen for Plk1 PBD; DTT; 120 tested, under 10 active; AID 876; EC50, µM; shares compounds with Plk1 PBD FP; call rule not given here
A number is an active result; i = inactive; nt = no result given.

SMILES | PLK1 inh | Plk1 PBD FP | PKA inh | ROCK2 inh | PBD redox DR
COc1ccccc1C1SCCN1S(=O)(=O)c1cccc(C(F)(F)F)c1 (stereo not drawn) | i | 51 | i | i | i
CC1CCCC(NC2CCCCNC2=O)C1 (stereo not drawn) | i | 43 | i | i | i
CCC(C)c1ccc(NC(=O)C2CC2)cc1 (stereo not drawn) | i | 63 | i | i | i
COc1ccc(F)cc1S(=O)(=O)NC1CCCC1 | i | i | nt | nt | nt
O=C(Nc1nc2ccccc2s1)c1cc2c(s1)-c1ccccc1OC2 | i | 53 | nt | nt | i
CCc1nc2cc(Cl)c(Cl)cc2[nH]1 | i | 50 | i | i | i
Nc1cc2nsnc2cc1Br | i | 118 | nt | nt | 13
COc1ccc(C2SCCN2S(=O)(=O)c2ccc(F)cc2)cc1OC (stereo not drawn) | i | i | i | i | nt
CCCOc1ccc(-c2nc(OC)c3ccccc3n2)cc1 | i | i | nt | nt | nt
Cc1cc(C(=O)CSc2nc3ccccc3[nH]2)c(C)n1C | i | i | i | i | nt
OC(CN1C2=NCCN2c2ccccc21)c1ccccc1 (stereo not drawn) | i | i | i | i | nt
COc1ccccc1C(=O)Nc1cc(-c2nn3c(C)nnc3s2)ccc1C | i | i | i | i | nt

Assay outcomes: PubChem, several laboratories
